Test systems include RPMI-8226 leukemia; OVCAR-8 ovarian; OVCAR-5 ovarian; OVCAR-4 ovarian; SK-OV-3 ovarian; OVCAR-3 ovarian; HS 578T breast; NCI/ADR-RES ovarian; T-47D breast; MDA-MB-435 melanoma; SW-620 colon; MCF7 breast; HCT-116 colon; HCC-2998 colon; KM12 colon; BT-549 breast; IGROV1 ovarian.
Experiment in all cases: NCI-60 one-dose screen, 48 h (100 = growth as untreated, 0 = no growth, -100 = all killed)
Common to all, as to conditions: 10 µM unless noted

SMILES strings stand for the structures. About 83,000 compounds went through this panel and 20% of them were active in at least one assay; those are over-represented in the sample as a whole.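 Single-dose data. Exposure time 48 hours. Values below 10 considered active.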 Unmarked numbers belong to inactive results. Activity calls are given as the source filed them.

Take `C=C1C(=O)O[C@H]2[C@H](O)[C@@H](C)CCC/C(C)=C/CC[C@@]3(C)O[C@@H]3C[C@@H]12`: the growth with RPMI-8226 leukemia was 99.8%; with OVCAR-8 ovarian, 88.7%; with OVCAR-5 ovarian it was 95.8%; with OVCAR-4 ovarian, 103%; in the experiment on SK-OV-3 ovarian, 96.8%; with OVCAR-3 ovarian, 72.6%. Also, the growth in the experiment with HS 578T breast was 98.4%; in the experiment with NCI/ADR-RES ovarian it was 97.6%; with T-47D breast, 97.2%; with MDA-MB-435 melanoma, 94.4%; in the experiment on SW-620 colon, 79.9%; in the experiment with MCF7 breast, 69.1%. For the same molecule, the results for the growth in the experiment with HCT-116 colon, in the experiment on HCC-2998 colon and in the experiment with KM12 colon were 74.3%, 111% and 119%, respectively.

As to `O=C1CCC(=O)N1Cc1ccccc1`, the growth in the experiment on RPMI-8226 leukemia is 109%; in the experiment with OVCAR-8 ovarian, 108%; in the experiment on OVCAR-5 ovarian, 97.7%; with OVCAR-4 ovarian, 96.9%; with SK-OV-3 ovarian, 113%; in the experiment on OVCAR-3 ovarian, 102%. Moreover, the growth is 102% in the experiment on HS 578T breast; 89.8% in the experiment on NCI/ADR-RES ovarian; 113% in the experiment with T-47D breast; 111% in the experiment on BT-549 breast; 99.4% with MDA-MB-435 melanoma; 100% with SW-620 colon. The growth was 91.5% with MCF7 breast, 98.6% with HCT-116 colon, 101% in the experiment with HCC-2998 colon and 96.4% in the experiment with KM12 colon.

`CCC1=C[C@@H]2CN(C1)Cc1c([nH]c3ccccc13)[C@@](C(=O)OC)(c1cc3c(cc1OC)N(C=O)[C@H]1[C@@](O)(C(=O)OC)[C@H](OC(C)=O)[C@]4(CC)[C@@H]5C[C@@H]5CN5CC[C@]31[C@@H]54)C2`: the growth with RPMI-8226 leukemia is -6.79% (active); in the experiment with OVCAR-8 ovarian, 8.45% (active); in the experiment on OVCAR-5 ovarian it was 44.2%; with OVCAR-4 ovarian, 47%; in the experiment with SK-OV-3 ovarian, 5.16% (active); in the experiment on HS 578T breast it was 26.3%. In addition, the growth with NCI/ADR-RES ovarian is -28.8% (active); in the experiment with T-47D breast it was 97.5%; in the experiment with BT-549 breast, 47.9%; in the experiment with MDA-MB-435 melanoma, -57.1% (active); in the experiment on SW-620 colon, 26.3%; in the experiment on MCF7 breast, 10.9%. The results for the growth with HCT-116 colon, in the experiment on HCC-2998 colon and in the experiment on KM12 colon were 7.99% (active), -13% (active) and 8.8% (active), respectively.

As for `Cc1cc2c(C(C)C)c(O)c(O)c(C=NCCCCC(=O)O)c2c(O)c1-c1c(C)cc2c(C(C)C)c(O)c(O)c(C=NCCCCC(=O)O)c2c1O`, the growth is 28.8% in the experiment with RPMI-8226 leukemia; 46.1% with OVCAR-8 ovarian; 70.9% in the experiment on OVCAR-5 ovarian; 44.2% in the experiment on OVCAR-4 ovarian; 63.9% in the experiment with SK-OV-3 ovarian; 45.4% in the experiment with OVCAR-3 ovarian. Also, the growth in the experiment on HS 578T breast was 30.9%; in the experiment on NCI/ADR-RES ovarian, 74.2%; with T-47D breast, 53.9%; with BT-549 breast, 41.6%; in the experiment with MDA-MB-435 melanoma it was 61%; in the experiment on SW-620 colon, 37.1%. The growth with HCT-116 colon is 33%; in the experiment on HCC-2998 colon, 40.2%; with KM12 colon it was 25.6%.

As to `O=C1CCCCN1CCCCC#Cc1ccccc1C#Cc1ccccn1`, the growth is 107% with RPMI-8226 leukemia; 113% in the experiment with OVCAR-8 ovarian; 95.2% with OVCAR-5 ovarian; 95.2% in the experiment with OVCAR-4 ovarian; -11.3% (active) in the experiment with IGROV1 ovarian; 104% in the experiment on OVCAR-3 ovarian. Moreover, the growth with HS 578T breast was 118%; in the experiment on NCI/ADR-RES ovarian it was 92.2%; with T-47D breast, 92.9%; with BT-549 breast, 117%; in the experiment on MDA-MB-435 melanoma, 98.1%; with SW-620 colon, 103%. Moreover, the growth is 109% in the experiment with MCF7 breast, 106% in the experiment with HCT-116 colon, 88.5% in the experiment on HCC-2998 colon and 111% in the experiment on KM12 colon.

In the case of `Cc1oc2nc[nH]c(=O)c2c1C(=O)/C=C/c1ccc(Cl)cc1`, the growth in the experiment on RPMI-8226 leukemia was -14.1% (active); with OVCAR-8 ovarian, 15.8%; with OVCAR-5 ovarian, 34.5%; in the experiment with OVCAR-4 ovarian, 29.8%; in the experiment with IGROV1 ovarian it was 38.9%; in the experiment on OVCAR-3 ovarian, 4.32% (active). Also, the growth with HS 578T breast is 60.5%; in the experiment with NCI/ADR-RES ovarian, 10.4%; in the experiment on BT-549 breast it was 20.2%; in the experiment on MDA-MB-435 melanoma, 6.74% (active); with SW-620 colon, 8.49% (active); in the experiment with MCF7 breast, 15.4%. The growth in the experiment with HCT-116 colon was 13.7%; in the experiment on HCC-2998 colon, 83.1%; with KM12 colon, 13.6%.

Regarding `OC1CC2c3ccccc3C1c1ccccc12` (stereo not given), the growth in the experiment with RPMI-8226 leukemia was 104%; with OVCAR-8 ovarian, 106%; with OVCAR-5 ovarian it was 113%; with OVCAR-4 ovarian it was 100%; with SK-OV-3 ovarian, 112%; with OVCAR-3 ovarian, 112%. Moreover, the growth is 104% with HS 578T breast; 110% in the experiment with NCI/ADR-RES ovarian; 111% in the experiment with T-47D breast; 108% in the experiment with BT-549 breast; 107% with MDA-MB-435 melanoma; 108% with SW-620 colon. Besides, the growth in the experiment with MCF7 breast was 98.8%; with HCT-116 colon, 103%; in the experiment with HCC-2998 colon it was 108%; in the experiment with KM12 colon it was 107%.

Regarding `NC(N)=NC(N)=Nc1ccccc1-c1ccccc1`, the growth was 113% in the experiment with OVCAR-8 ovarian; 110% with OVCAR-5 ovarian; 110% in the experiment with OVCAR-4 ovarian; 123% in the experiment on SK-OV-3 ovarian; 110% in the experiment with IGROV1 ovarian; 117% with OVCAR-3 ovarian. In addition, the growth was 109% in the experiment with HS 578T breast; 117% with NCI/ADR-RES ovarian; 108% with T-47D breast; 131% with BT-549 breast; 103% in the experiment with MDA-MB-435 melanoma; 107% in the experiment with SW-620 colon. Besides, the growth in the experiment with MCF7 breast is 110%; with HCT-116 colon it was 102%; with HCC-2998 colon, 105%; in the experiment on KM12 colon, 107%.

On to `Cc1nn(-c2ccc(Cl)cc2)c(=O)n1CCOc1ccccc1Cl`, for which the growth in the experiment on RPMI-8226 leukemia is 88.9%; in the experiment on OVCAR-8 ovarian it was 92.7%; in the experiment on OVCAR-5 ovarian, 102%; in the experiment with OVCAR-4 ovarian it was 68.1%; in the experiment on SK-OV-3 ovarian, 92.9%; in the experiment with OVCAR-3 ovarian, 121%. The growth in the experiment with HS 578T breast was 90.3%; in the experiment with NCI/ADR-RES ovarian, 89.9%; in the experiment on T-47D breast, 79.5%; in the experiment on BT-549 breast, 94.4%; in the experiment with MDA-MB-435 melanoma, 107%; with SW-620 colon it was 103%. The growth is 98.3% with MCF7 breast, 74% in the experiment on HCT-116 colon, 106% with HCC-2998 colon and 101% in the experiment on KM12 colon.
